According to PubChem BioAssay AID588726 (The Scripps Research Institute Molecular Screening Center, 2011):
Out of some 360,000 compounds screened, about 8,200 (2.3%) were called active. No stated cut-off is given here; in the data, active means inhibition above about 27%; inactive means the rest. The entries come from a sample that favours actives as a whole.

target: Fructose-bisphosphate aldolase (Mycobacterium tuberculosis (strain ATCC 25618 / H37Rv)) (UniProt P9WQA3); assay: Mtb FBA enzyme inhibitors, primary screen, biochemical, fluorescence, strain H37Rv (AID 588726);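 further: 0% = vehicle and 100% = reference inhibitor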; details: purified M. tuberculosis FBA, fluorescence read-out, at 1 µM, active compounds read high
Sequence (P9WQA3 whole entry, looked up): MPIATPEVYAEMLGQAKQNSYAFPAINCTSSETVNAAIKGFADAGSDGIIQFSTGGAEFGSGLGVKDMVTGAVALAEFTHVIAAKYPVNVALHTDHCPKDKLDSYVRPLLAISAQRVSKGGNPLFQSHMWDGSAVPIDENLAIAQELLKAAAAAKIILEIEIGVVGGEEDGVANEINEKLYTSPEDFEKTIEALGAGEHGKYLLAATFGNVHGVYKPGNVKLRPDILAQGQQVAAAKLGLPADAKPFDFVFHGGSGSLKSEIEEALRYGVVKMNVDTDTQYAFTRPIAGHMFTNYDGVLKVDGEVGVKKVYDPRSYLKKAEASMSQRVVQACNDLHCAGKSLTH

Structure (SMILES) | inhibition
Cc1ccc(Cc2c(-c3ccco3)nc3ccc(Cl)cn23)cc1 | 6.29% (inactive)
CCc1ccc(OCC(=O)N(Cc2ccccc2)C2CCS(=O)(=O)C2)cc1 (stereo unspecified) | 4.66% (inactive)
CCOc1ccc(CCNC(=O)COC(=O)C2CCN(c3ccc(C(F)(F)F)cn3)CC2)cc1OCC | 2.79% (inactive)
Cc1ccc(-c2nnc(-n3nnc4ccccc43)c3ccccc23)cc1 | -0.52% (inactive)
NS(=O)(=O)c1ccc(CCNC(=O)CNC(=O)Cc2ccccc2)cc1 | 4.09% (inactive)
Nn1c(Cc2cccc3ccccc23)nnc1SCC(=O)N1CC(=O)Nc2ccccc21 | 1.67% (inactive)
CC(C)C(C(=O)NC1CCCCC1)N(CC1CCCO1)C(=O)CNS(=O)(=O)c1ccc(F)cc1 (stereo unspecified) | -0.74% (inactive)
CCOc1cc(-c2noc(CCC(=O)N3CCOCC3)n2)ccc1OC | 1.37% (inactive)
C=CCOc1cccc(C2NC(=O)c3ccccc3O2)c1 (stereo unspecified) | 5.49% (inactive)
CCOc1ccc(C(C)=O)cc1COC(=O)CN1C(=O)NC2(CCCC2)C1=O | -0.88% (inactive)
S=c1[nH]cc(-c2ccc(Cl)cc2)n1-c1ccccc1 | -0.17% (inactive)
CCN(CC)CCCNC(=O)c1cc2c(=O)[nH]c3ccc(C)cc3c2s1 | 99.9% (active)
Cc1sc2ncnc(SCC(=O)Nc3ccc(CN4CCCC4)cc3)c2c1C | -0.95% (inactive)
COc1ccc2nc(Nc3nc4cc5c(cc4s3)OCCO5)sc2c1 | 58.2% (active)
CC(C)C(NS(=O)(=O)c1cccs1)C(=O)Nc1nc(C(C)(C)C)cs1 (stereo unspecified) | 2.98% (inactive)
Cc1nonc1OCCn1nnnc1N | -0.1% (inactive)
OC(c1ccc(Cl)c(F)c1)c1ncc(-c2ccccc2Cl)[nH]1 (stereo unspecified) | -1.69% (inactive)
CC(=O)Nc1cc2ccc(OC(C)=O)cc2oc1=O | 179% (active)
CCCC1NC(=S)NC(C)=C1C(C)=O (stereo unspecified) | 2.16% (inactive)
CC(=O)N1CCSc2ccc(S(=O)(=O)N3CCC(C)CC3)cc21 | 3.62% (inactive)
CC(C)OCCCNc1ncnc2c1[nH]c1ccc(F)cc12 | 31.8% (active)
COC(=O)c1cc(OC)c(OC)cc1NC(=O)C1CCCO1 (stereo unspecified) | 15.2% (inactive)
O=C(CN1C(=O)NC2(CCCC2)C1=O)Nc1ccc(F)c(F)c1F | -0.1% (inactive)

Structure (SMILES) | inhibition
Cc1cc(=O)oc2cc(OCC3CC(c4ccccc4Cl)=NO3)ccc12 (stereo unspecified) | 9.86% (inactive)
O=C(c1c(F)cccc1Cl)N1CCN(c2ccccn2)CC1 | 116% (active)
Cc1ccc2nnn(Cc3cccc(C(C)(C)C)c3O)c2c1 | -1.49% (inactive)
COc1ccc(/C=C/C(=O)NC(=S)NN2CCCCC2c2cccnc2)cc1 (stereo unspecified) | 1.24% (inactive)
CSc1cccc(NC(=S)N(C(C)C)C(C)c2ccccn2)c1 (stereo unspecified) | 0.95% (inactive)
CC(C)C(=O)N1CCN(c2nc(-c3ccccc3)c3c(c2C#N)CC(C)(C)OC3)CC1 | 18.4% (inactive)
CCc1ccc(OCC(=O)OCC(=O)c2c(N)n(C)c(=O)n(C)c2=O)cc1 | 3.53% (inactive)
CN(C)S(=O)(=O)c1cccc(NC(=S)N/N=C/C(=O)c2ccccc2)c1 | -3.5% (inactive)
Cc1cccc(N(C)C(=O)c2cc3c(=O)[nH]c4ccc(C)cc4c3s2)c1 | 2.59% (inactive)
N#CCCN1CCN(S(=O)(=O)c2ccc(S(=O)(=O)NC3CC3)cc2)CC1 | -0.2% (inactive)
COc1cc(Cl)c(C)cc1NC(=O)COC(=O)c1cc(SC)ccc1Cl | 7.33% (inactive)
CC(=O)Oc1cc2c(C(=O)NCCN3CCOCC3)c(C)oc2c2ccccc12 | 0.36% (inactive)
CCOC(=O)N1CCC(c2cc(=O)n(-c3ccccc3)[nH]2)CC1 | 2.04% (inactive)
Cc1cc(C)c2c(NC(=O)C3CC3)nn(C)c2n1 | 46.1% (active)
CC(=O)Nc1ccc(S(=O)(=O)NCCC(=O)N2CCN(c3ccccc3Cl)CC2)cc1 | 3.53% (inactive)
Cc1cc(=O)oc2c(C)c(OCC(=O)NCCc3ccc(S(N)(=O)=O)cc3)ccc12 | 12.6% (inactive)
CCn1nc(C)cc1C(=O)N1CCCC(C(=O)c2cccc(OC)c2)C1 (stereo unspecified) | -1.49% (inactive)
CC1CCCCC1NC(=O)CN1CCC(O)(c2ccc3c(c2)OCO3)CC1 (stereo unspecified) | -4.2% (inactive)
CN(C)c1ccc(/C=N/NC(=O)C(O)c2ccc(Br)cc2)cc1 (stereo unspecified) | 39.7% (active)
O=C(Nc1cccc(F)c1)[C@@H]1CCCN1 | 4.68% (inactive)
COc1cccc2cc(S(=O)(=O)c3ccc(C)cc3)/c(=N/NS(=O)(=O)c3ccc(C)cc3)oc12 | -1.11% (inactive)
O=C(c1ccccc1Cl)N(Cc1ccccc1F)N1C(=O)CCCC1=O | -2.23% (inactive)
O=C(O)c1[nH]c2ccccc2c1C(c1cccc(O)c1)c1c(C(=O)O)[nH]c2ccccc12 | 0.61% (inactive)

Structure (SMILES) | inhibition
CN1C(=O)C2(OCCCO2)c2cc(Cl)ccc21 | 1.91% (inactive)
Cc1ccc(Br)c(NS(=O)(=O)c2cccc(C(=O)N3CCNC(=O)C3)c2)c1 | -3.11% (inactive)
CCCCNc1nc2ccccc2nc1NS(=O)(=O)c1cccs1 | 6.38% (inactive)
O=C(NCCc1ccccn1)c1cc(-c2ccc(Cl)cc2)nc2ccccc12 | -0.88% (inactive)
O=[N+]([O-])c1ccc2nc(-c3ccccn3)[nH]c2c1 | -3.65% (inactive)
CCN(CC)CCn1c(N)c(S(=O)(=O)c2ccccc2)c2nc3ccccc3nc21 | 73.8% (active)
N#Cc1cccc(NC(=O)CCC2CCCC2)c1 | -3.71% (inactive)
O=C(Nc1c(Cl)cccc1Cl)C1CCC1 | 5.25% (inactive)
COC(=O)c1ccc(C)c(NC(=O)Cn2c(C)csc2=O)c1 | -1.21% (inactive)
CC(c1nnc(SCC(=O)Nc2sccc2C#N)n1-c1ccc(Cl)cc1)N(C)C (stereo unspecified) | -0.06% (inactive)
Cc1cc(C)c2[nH]c(=O)c(CN(Cc3ccccc3)C(=S)NCCCN(C)C)cc2c1 | 5.66% (inactive)
CCOCCCN(C)C1CCN(C(=O)c2oc3ccccc3c2NC(=O)Cc2cccc([N+](=O)[O-])c2)CC1 | -1.05% (inactive)
CC(Sc1nnc(-c2ccccc2F)n1C1CC1)C(N)=O (stereo unspecified) | -0.8% (inactive)
COCCCn1c(CCC(=O)O)ccc1-c1ccc(F)cc1 | 50.6% (active)
CC(=O)Nc1ccc(-c2nc3ccccc3o2)cc1 | 60.6% (active)
CCC(C)(C)NC(=O)CN(C(=O)CCC(=O)Nc1cc(C)ccn1)c1ccc2c(c1)OCCO2 | -0.12% (inactive)
COc1ccc2c(c1)CC[C@@H]1[C@@H]2CC[C@]2(C)C(=O)CC[C@@H]12 | 0.88% (inactive)
O=C(NC1CCCC1)C1CC(=O)N(c2ccc(F)cc2)C1 (stereo unspecified) | -3.06% (inactive)
Cc1ccc2c(Cl)c(C(=O)NCCCn3ccnc3)sc2c1 | -2.28% (inactive)
c1ccc(Cc2c(-c3ccco3)nc3c4ccccc4ccn23)cc1 | 33.2% (active)
CC(=O)N1CCN(C(=O)c2cc(-c3ccc(C)o3)nc3ccccc23)CC1 | 131% (active)
N=c1ccn(CC(=O)NC(N)=O)c2ccccc12 | 0% (inactive)
Cc1ccc(NC(=O)CN2CCc3ccccc3C2)cc1C | 0.22% (inactive)

Structure (SMILES) | inhibition
C[C@@H]1CN([C@@H](C)CO)C(=O)CCCn2nncc2CO[C@@H]1CN(C)S(=O)(=O)c1ccc(-c2ccccc2)cc1 | -2.99% (inactive)
CC(C)C(=O)Nc1ccc2c3c(cccc13)CC2 | -0.4% (inactive)
Cc1cn(C2OC[C@@H](O)[C@@H]2CO)c(=O)[nH]c1=O (stereo partly specified) | 0.66% (inactive)
CCC1Oc2ccccc2N(CC(=O)NCCCN2CCN(CC)CC2)C1=O (stereo unspecified) | -0.48% (inactive)
Cc1cccc(C)c1NC(=O)c1ccc(CN2CCc3ccccc3C2)cc1 | 1.47% (inactive)
COC(=O)c1sc(-c2ccc(C(C)(C)C)cc2)cc1NC(=O)/C=C/C(=O)O | 1.9% (inactive)
O=C(Nc1ccc(Cl)cc1)C1Cc2c(-c3ccc4c(c3)OCO4)ccnc2O1 (stereo unspecified) | 26.8% (inactive)
CCOc1c2ccc(C(=O)NC3CCCc4ccccc43)cc2nn1CC (stereo unspecified) | 42.8% (active)
CC(C)=CCN1CCN(Cc2ccc(Oc3ncccn3)cc2)CC1CCO (stereo unspecified) | 0.18% (inactive)
O=c1cc(-c2ccccc2)[nH]c2cc(F)ccc12 | 5.51% (inactive)
Cc1c(CN2CCCCC2)c(O)n(CCO)c(=O)c1C#N | 2.47% (inactive)
CC(C)N(C(=O)Cn1cc(S(=O)(=O)CC(=O)N2CCOCC2)c2ccccc21)C(C)C | -1.92% (inactive)
CCOC(=O)c1c(C)oc2cc(Sc3ccccc3)c(O)c(O)c12 | -6.47% (inactive)
N#CC1(NC(=O)COc2ccc3oc4ccccc4c3c2)CCCCC1 | -0.49% (inactive)
COc1ccc(C2CC(c3cccs3)=NN2c2ccc(F)cc2)cc1OC (stereo unspecified) | 27.2% (active)
COc1ccc(CCNC(=O)CCCCCNC(=O)N2CCn3c2nc2ccccc23)cc1OC | -0.38% (inactive)
CCOc1ccc(C(=O)NC(=S)Nc2ccc(N3CCOCC3)c(Cl)c2)cc1[N+](=O)[O-] | 11% (inactive)
Cn1c(=O)n(C)c(=O)n(CC(=O)N2CCCCC2)c1=O | -2.14% (inactive)
Cc1ccc(OCC(=O)Nc2ccc3oc(=O)ccc3c2)cc1C | 1.09% (inactive)
N/C(=N\S(=O)(=O)c1ccc(Cl)cc1)N1CCOCC1 | -1.72% (inactive)
CC1CCCCC1NC(=O)c1cn(C)c2ccc(S(=O)(=O)N3CCOCC3)cc2c1=O (stereo unspecified) | -7.99% (inactive)
CCOC(=O)c1c(N)n(CCN2CCOCC2)c2nc3ccccc3nc12 | 113% (active)
